# Data: the supplement of paper PMC12632987
# The full ranking holds about 4,500 sequences; the median of “median log2 fold change of GCK-ALFA target abundance (FLAG IP / Myc IP barcode read proportion)” is about 0.078, and the lowest 2% start at about -0.6. The entries come from a sample that favours the lowest values as a whole.
# B1: GBRAP_128_3427 (protein)
# chain: STAAKVAEVEALLEAMLTADAAEAAALARRIAALMLASDLETVEAMVEVILSMLPKFTAEQLEILADALREARPEFTPEKQLLVSEVEVAALNEAEEKEE
# B2: GBRAP_160_4711 (protein)
# chain: MEVKEKLKKYVEEEFEEAKELIKGESIEQRAIIVEGTIGEIIMELFEEEEASDELIDEVDKIGDELVETILANPDLTEEEIEELIEKAEEEIKKAIDKYV
# B3: GBRAP_39_5693 (protein)
# chain: EEDEENEDHVSYLQALAAKRLYETGISLEEATKEAKKILEEEAKRNPELKELLEELIKLAEEKGDEAKEVLIGVAVLIEEGEPKEEIKEHIEKAIKYFKK
# B4: GBRAP_95_7034 (protein)
# chain: EDDKLALESALEVAVAAAELGDEEAAARALKEALELLKKAGKVKLDPELLKETIEVIREVGVKKLPKEEVLELLELLKESAETEEVKKLAEEAIEEVKKR
# B5: GBRAP_74_6536 (protein)
# chain: SEEKEKVIKEINEAETIEEAIEITEKVLETDDKELARAAVQELLLKAAERKDELTLEEAERLVEVIVRAFEKNGIVVETREEAEALNTVLTKALELEEKA
# B6: GBRAP_166_4984 (protein)
# chain: MEEELVEELKKYLEELAEKMKEAGPEERQELVAEAAERLAEAREKGLSREKLGELVEYLLRLAREVGIPISAVEGALSILADLDEEEIDILDEAARRVAA
# B7: GBRAP_128_3314 (protein)
# chain: MDEERLEEAREIVERMKEADLEELAELTRRLAELLGTLTPEERDIVAEIFREGLKELSAEKLDVVADVLREVRPSLDPETANVVADLEVEALNEAVEKEE
# B8: GBRAP_74_6519 (protein)
# chain: EEELLAALEAAAAAGDAATAVALARRIVAEGSLEAVERAARIMVAFVERHADALSPEELEAVADALAELADELMLRGGDSEVVLAVARAAVALEERRRAL
# B9: GBRAP_128_3579 (protein)
# chain: SVEEVRAEVRALLEAMKTADAAEQKAIATEIATRFTTLTPEERRAAAETIEELLPELSAEQLDILADALRAARPTADPEAANLLADVEVAALNEALEKEE
# B10: GBRAP_160_4226 (protein)
# chain: METVEKIVKVFRDTFLEALELIEGESAEERAVILDVAVGEVILEVSEIEEATDEMEEVVDKKAEALAAALLAAADASAAERRALVDKAAAELRKELEKIE
# B11: GBRAP_184_5358 (protein)
# chain: EVRHLSVTVETKEEAVEKLAEAREEIRASGLPTVLVVELKNADLETVETVMELLAELREEGLIERGIVVVDDDRSEEEIDKMVELADRYGVDLVVAIPEE
# B12: GBRAP_159_3958 (protein)
# chain: MEELEKRVKEAKEKAKDNPEVVKLIEEVYDLIKEGEDAETIADFTVGSIVTLDVTPEEARLVLSVLPEETRRLAAEDLAYLAEELGREDLAAAARAILEE
# B13: GBRAP_128_3325 (protein)
# chain: MNEERIKEAEEIIKEIVKADVEEAKKLTEELLKLMETMTDEERDIVVEIMEKELEKLDAEKLDAIADTIRELQPTLDPLTARYAAEIEVEALNLAEEKEE
# B14: GBRAP_160_4149 (protein)
# chain: SEELKKLIKEIKEITEEAIKLMEGETPEEAKVIAKVALGEIVMLVESNEEVSEETEEKVGEIADEAEEYLDENPDLTVEEIKELLKKAGEEVIKIIEEEL
# B15: GBRAP_160_4147 (protein)
# chain: SAELKALIEEIREITEEAIKLMEGETPEEAKVIARVALGEIVMLVFSNEAVSEETEEEVGEVADEAEAHLRANPDLTVEEIKAILREAGEEVIEIIEKEV
# B16: GBRAP_52_5941 (protein)
# chain: SSSRLKEIAEELIKLALAGDEEGLRKKAREIAKTYSDEEILAIAKEIAKMAKEAPKEDLDAYFRLMEILTEELEKEGRSEELISEIEGLMAKAMYENELK
# B17: GBRAP_160_4588 (protein)
# chain: MESLEKMKEIVREELEEAKEMIVGETAEQRATIVLGAGGEIVMELSENPEASDELEDEVLKIADEAADTILANPNITEEEFNALLDEMEKKMIEAIEKHL
# B18: GBRAP_11_2927 (protein)
# chain: KKEKIKEIAELAEELAEAADRLIAEGTDNEELRKKLEELLEKLVELVKEYGDEADKKDAEHMRELWEKAKADPANAVQYLTELRNEARVLSGIYLLEYDE
# B19: GBRAP_139_3733 (protein)
# chain: SADDAAVAEVVALTKRSVETGGALVAEIADALNALDEDTADRAAEAMAEVLETQPFDVAEALFDALIDTLLTEHKNEDLATIVEAAANRALARIAVREEA
# B20: GBRAP_52_6365 (protein)
# chain: MLEEAVELLRKAVEATLAGKEEEAEEILKEIVENFSDETIVKAVERLAEEVATKTLEEAEAFLDTAIRLADIMLEAGRDEAKADEIEAIAAKAYSAVLAK
# B21: GBRAP_160_4219 (protein)
# chain: METIERIVEIFRENFLEALELIEGESEEERKVILDVAVGEIILEVDSDENVTDEMEEVVDEKARELAEELLKLKNASEEEKRALIEEKAEELREELEKLA
# B22: GBRAP_160_4221 (protein)
# chain: SETIERIVKIFRENFEEAVELIEGESLEEQKVILDVAVGEVILEVSSDENVTDEMEEVVEKKAEEAAEELLKLKNASREEKLKLIEEKAKELKKELEKLA
# B23: GBRAP_166_4915 (protein)
# chain: SMEELLEEAKRRIEELVKKIPKTDREKQVELAIEIAEVLEELEKAGASEEELDELWRHLAEALKEAGLDVERLMAVVAAAAGLDEEEMERVDEIVEEVLA
# B24: GBRAP_52_6254 (protein)
# chain: MRARLRADAREIVALVAAGREEEARALARDIAENYNEEELRLFVDEMAALAREARPEELDTVWRAAELMAEELEAAGKPEILVDDLLARVAAAAVEVLAR
# B25: GBRAP_52_6083 (protein)
# chain: MEKEIEETANKIYEAIKAGDKEKALELIKEAIKKFSPEEIKEMLKLTAEKVASLGDEKHELFVDILTEAEDLMIEAGISEEEALLIVGDAEAALAKAVAA
# B26: GBRAP_52_6085 (protein)
# chain: MEEEIEERAEEIYEAIKAGDKEKALALIKKAIKEFSAEEIKRMLELTAKRVASLGDDAHELFVDILGEAEDLLIEAGISEEEALAIVGAAEAALARAVAA
# B27: GBRAP_52_6084 (protein)
# chain: MKEKIEKTAKEIYEAIKAGDKEKALELIKKAVEEFSKEEIKEMLELTAKRVASLGDDAHELFVDILDEAEDILIEAGISEDDALLIVGSAEAALAKAVAA
# B28: GBRAP_160_4760 (protein)
# chain: KEKLKKLKEEVEEIFKEHLEMLKEVKPEEAPTVVRGAMGEVIMEVMSSEAASDELEEKIGEIADEAEEEAEANKDAPVEFHIKILEEARKKILSLIEEEI
# B29: GBRAP_125_2982 (protein)
# chain: PTEQELEDLRRFARALGLDEEEAEEAAELARAHSLRGTVYAILAALGEEEAADLVEKLTEEEVARVLRRVAAYLEAHPDATPEEVVALFRELAEEELAKR
# Target: GABARAP, O95166
# Test: median log2 fold change of GCK-ALFA target abundance (FLAG IP / Myc IP barcode read proportion) (log2 ratio); each designed protein is fused to an ALFA-tag nanobody in HEK293 cells to bring the named protein to FLAG-tagged glucokinase (GCK); Myc marks an untargeted standard; higher = target protein stabilised (more abundant)
# Details: target protein: 3xFLAG-MCP-GCK-ALFA reporter; HEK293 landing pad (RPLP)
# Procedure: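 LABEL-seq trans screen in HEK293 landing-pad cells. Each de novo designed 100-aa effector handle, binding the indicated effector (E3 ligase, DUB or autophagy protein), is fused to a constant NbALFA target handle and induced with 2 ug/mL doxycycline. A FLAG-MCP-GCK-ALFA target and a Myc-MCP standard reporter were transfected, and after 48 h circRNA barcodes were recovered by anti-FLAG and anti-Myc IP and sequenced. The value is the median across barcodes (at least 3 per design) of log2(FLAG/Myc read-proportion ratio), with the two transfection replicates pooled. Negative values mean degradation and positive values mean stabilisation of the target.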
# GABARAP, O95166, sequence (O95166 whole entry, the tested form may be a part): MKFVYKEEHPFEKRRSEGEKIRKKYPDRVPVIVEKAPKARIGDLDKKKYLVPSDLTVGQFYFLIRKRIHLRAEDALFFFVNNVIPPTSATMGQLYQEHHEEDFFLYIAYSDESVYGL
row,Binder,median log2 fold change
1,B1,0.18
2,B2,-0.152
3,B3,0.24
4,B4,0.352
5,B5,-0.769
6,B6,0.23
7,B7,0.162
8,B8,-0.0734
9,B9,0.177
10,B10,-0.651
11,B11,-0.0422
12,B12,0.0598
13,B13,0.156
14,B14,-0.271
15,B15,-0.617
16,B16,0.165
17,B17,-0.211
18,B18,0.134
19,B19,0.133
20,B20,-0.000301
21,B21,-0.349
22,B22,-0.86
23,B23,0.0994
24,B24,-0.285
25,B25,-0.22
26,B26,-0.146
27,B27,-0.732
28,B28,-0.185
29,B29,-0.551
